This passage reports cell event count results from PubChem BioAssay AID1076 (NMMLSC, 2008).

A short description of this assay: cytotoxicity in LNCaP prostate cells – cell-based, cell event count, single point, cytotoxicity control for prostate differentiation activator project, confirmation (AID 1076).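 Further: counts scatter-gated live cells after medium removal discards detached dead cells.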 The note with it: LNCaP cell loss, flow cytometry event count, 4 d, stronger effect = lower value.

The structures appear in SMILES notation. The source made the active and inactive calls.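 How the source made its calls: active means cell event count below 40, meaning activity score above 60 where score is 100 minus count; inactive means the rest.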

As to `CCOc1ccc(NC(=O)COc2nsnc2N2CCCCC2)cc1`, the cell event count was 23 (active) (at 100 µM) and 63.5 (event count, at 10 µM).

Regarding `Cc1ccc(C)c(N2CCN(C(=O)CCNC(=O)Cn3ccc4ccccc4c3=O)CC2)c1`, the cell event count by setting is: (at 100 µM) 76 (inactive); (event count, at 10 µM) 148.

Regarding `Cc1ccnc(NC(=O)CCC(=O)N(CC(=O)NC2CCCCC2)c2cccc(C)c2C)c1`, the cell event count was 27 (inactive) (at 100 µM) and 66 (event count, at 10 µM).

In the case of `N#CC(C(=O)c1ccco1)c1ccccn1` (stereo unspecified), the cell event count runs as follows: (at 100 µM) 40 (active); (event count, at 10 µM) 40.5.

Regarding `COc1ccc(CCNC(=O)C2CCN(Cc3nc(-c4ccccc4C)oc3C)CC2)cc1OC`, the cell event count runs as follows: (at 100 µM) 1 (inactive); (event count, at 10 µM) 188.

Consider `CCc1nnc(NC(=O)CSc2nc3ccccc3s2)s1`, for which the cell event count is 209 (inactive) (at 100 µM) and 142 (event count, at 10 µM).

For the molecule `CC1CCCCN1CCNC(=O)c1ccc2c(=O)n(CCc3ccccc3)c(=O)[nH]c2c1` (stereo unspecified), the cell event count (at 100 µM) is 168 (inactive) and the cell event count (event count, at 10 µM) came out at 184.

Take `Cc1cc(=O)oc(C)c1C(=O)NCCCN1CCN(c2ccccc2F)CC1`: the cell event count by setting is: (at 100 µM) 232 (inactive); (event count, at 10 µM) 308.

On to `CCc1ccc(-c2nc(CN3CCC(C(=O)NCc4ccc(F)cc4)CC3)c(C)o2)cc1`, for which the cell event count (at 100 µM) was 1 (active) and the cell event count (event count, at 10 µM) turned out to be 62.5.

For the molecule `CCOC(=O)N1CCC(NC(=O)C2CCCN(Cc3nc(-c4cccc(Cl)c4)oc3C)C2)CC1` (stereo unspecified), the cell event count was 33 (inactive) (at 100 µM) and 114 (event count, at 10 µM).

In the case of `COC(=O)Nc1sc2c(c1C(N)=O)CCCCCC2`, the cell event count (at 100 µM) was 80 (inactive) and the cell event count (event count, at 10 µM) was 202.

Take `Cc1cc(C)n2nc(SCC(=O)Nc3ccc(F)cc3)nc2n1`: the cell event count was 226 (inactive) (at 100 µM) and 343 (event count, at 10 µM).

Consider `CCOC(=O)c1cc2c(=O)n3ccccc3nc2n(CCCOC)c1=NC(=O)c1cccnc1`, for which the cell event count (at 100 µM) is 223 (inactive) and the cell event count (event count, at 10 µM) is 144.

As for `O=C1CCCc2c1cc(C(=O)NC1CCSC1=O)c(=O)n2-c1ccccc1` (stereo unspecified), the cell event count is, setting by setting: (at 100 µM) 253 (inactive); (event count, at 10 µM) 155.

In the case of `Cc1oc(-c2ccc(Cl)cc2)nc1CN1CCCC(C(=O)NCCCN2CCOCC2)C1` (stereo unspecified), the cell event count is, setting by setting: (at 100 µM) 42 (inactive); (event count, at 10 µM) 182.

Take `CCOC(=O)N1CCC(NC(=O)c2cc3c(-c4ccc(OC)c(OC)c4)nn(C)c3s2)CC1`: the cell event count is, setting by setting: (at 100 µM) 151 (inactive); (event count, at 10 µM) 398.

Consider `O=C(Nc1nc(-c2ccccc2)cs1)C1CCCCN1S(=O)(=O)c1ccccc1` (stereo unspecified), for which the cell event count by setting is: (at 100 µM) 234 (inactive); (event count, at 10 µM) 210.

For `Cn1c(C(=O)NCCCN2CCN(c3cccc(Cl)c3)CC2)cc2c(=O)n(C)c3ccccc3c21`, the cell event count reads like this: (at 100 µM) 46 (inactive); (event count, at 10 µM) 251.

Take `COc1ccc(-n2c(C)nc3c(cnn3-c3ccc(Cl)cc3)c2=O)cc1`: the cell event count is 45 (inactive) (at 100 µM) and 84 (event count, at 10 µM).

Turning to `O=C(Cn1c(=O)[nH]c2ccsc2c1=O)NC1CCCCCC1`, the cell event count runs as follows: (at 100 µM) 120 (inactive); (event count, at 10 µM) 118.

`O=C(CSc1nc2sc3c(c2c(=O)n1-c1ccccc1)CCCC3)NCc1ccco1`: the cell event count is 25 (inactive) (at 100 µM) and 104 (event count, at 10 µM).

For the molecule `COc1ccccc1CNC(=O)C1CCN(Cc2nc(-c3cccc(Cl)c3)oc2C)CC1`, the cell event count was 9 (inactive) (at 100 µM) and 158 (event count, at 10 µM).

`CSc1nc2ccc(Nc3nc(N4CCOCC4)nc(N4CCOCC4)n3)cc2s1`: the cell event count reads like this: (at 100 µM) 48 (inactive); (event count, at 10 µM) 138.

Turning to `Cc1ccccc1-c1nc(CN2CCC(C(=O)NCCC3=CCCCC3)CC2)c(C)o1`, the cell event count (at 100 µM) was 11 (inactive) and the cell event count (event count, at 10 µM) was found to be 93.5.

In the case of `CCc1ccc(-c2nc(CN3CCC(C(=O)NCc4ccccc4OC)CC3)c(C)o2)cc1`, the cell event count runs as follows: (at 100 µM) 49 (inactive); (event count, at 10 µM) 190.

Turning to `OCc1nc2ccccc2n1CCCOc1ccccc1`, the cell event count (at 100 µM) was 178 (inactive) and the cell event count (event count, at 10 µM) worked out at 156.

In the case of `CC(C)N1CCC2(CC1)N=C(c1ccc3c(c1)OCO3)CC(c1cc(Cl)ccc1O)N2` (stereo unspecified), the cell event count (at 100 µM) is 46 (inactive) and the cell event count (event count, at 10 µM) was 43.5.

For `CCOC(=O)c1c(C)n(C)c2ccc(OCC(O)CNC(CC)CO)cc12` (stereo unspecified), the cell event count reads like this: (at 100 µM) 99 (inactive); (event count, at 10 µM) 88.5.

Consider `Cc1ccccc1-c1nc(CN2CCC(C(=O)NCc3ccco3)CC2)c(C)o1`, for which the cell event count by setting is: (at 100 µM) 158 (inactive); (event count, at 10 µM) 296.

For the molecule `CCc1ncc(C(O)c2cccc(OC)c2OC)n1C` (stereo unspecified), the cell event count is 285 (inactive) (at 100 µM) and 172 (event count, at 10 µM).

Take `COc1ccc(Cc2noc(-c3ccc(C)cc3)n2)cc1`: the cell event count (at 100 µM) was 70 (inactive) and the cell event count (event count, at 10 µM) was found to be 152.

`COc1ccc(-c2noc(CCC(=O)NCCCN3CCC(Cc4ccccc4)CC3)n2)cc1`: the cell event count (at 100 µM) is 23 (active) and the cell event count (event count, at 10 µM) was 51.

Regarding `Cc1oc(-c2ccc(Cl)cc2)nc1CN1CCC(C(=O)NCc2cccnc2)CC1`, the cell event count (at 100 µM) was 20 (inactive) and the cell event count (event count, at 10 µM) was 125.

With `O=C(c1ccc(COCC(F)(F)F)o1)N1CCCCCC1`, the cell event count was 118 (inactive) (at 100 µM) and 104 (event count, at 10 µM).

`CCN(CC)CCCNC(=O)c1cc(-c2ccc(Cl)c(Cl)c2)on1`: the cell event count is 22 (inactive) (at 100 µM) and 165 (event count, at 10 µM).

As to `Cc1onc(-c2ccccc2Cl)c1C(=O)N(C)C1CCCCC1`, the cell event count is, setting by setting: (at 100 µM) 25 (inactive); (event count, at 10 µM) 188.

Turning to `Cc1oc(-c2ccc(Cl)cc2)nc1CN1CCCC(C(=O)NCCCN2CCCC2=O)C1` (stereo unspecified), the cell event count is, setting by setting: (at 100 µM) 43 (inactive); (event count, at 10 µM) 258.

In the case of `COc1ccccc1N1CCN(c2nc3ccccc3nc2C(C#N)C(=O)OC(C)C)CC1` (stereo unspecified), the cell event count is, setting by setting: (at 100 µM) 110 (inactive); (event count, at 10 µM) 252.
